# PubChem BioAssay (EPA / NIEHS)
# Records with an inconclusive call do not appear. Activity calls are given as the source filed them. The calls were made as follows: active = hit-call score of the fitted dose curve at least 0.9, where 1 is the maximum; inconclusive = response in the unintended direction; inactive = score below 0.9.
# Legend:
# [1] = biological target: human SRC Proto-Oncogene, Non-receptor Tyrosine Kinase (SRC), SRC (gene 6714) (UniProt P12931); test: NVS_ENZ_hSRC: NovaScreen (NVS) Enzymatic Assay for human SRC Proto-Oncogene, Non-receptor Tyrosine Kinase (SRC) (AID 2283223)
# In short: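 Cell-free kinase activity assay with fluorescent substrate, product separated by electrophoretic mobility shift, read 1 h after dosing. Duplicate single point at 25 uM, then concentration-response up to 50 uM; loss of signal versus DMSO.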
# [2] = biological target: human Sirtuin 2 (SIRT2), SIRT2 (gene 22933) (UniProt Q8IXJ6); test: NVS_ENZ_hSIRT2: NovaScreen (NVS) Enzymatic Assay for human Sirtuin 2 (SIRT2) (AID 2283217)
# In short: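 Cell-free recombinant human SIRT2, fluorescent substrate with product separated by electrophoretic mobility shift, 1 hr. Screened in duplicate at 25 uM; hits rerun singly in concentration-response up to 50 uM, relative to DMSO.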
# [3] = biological target: human Sirtuin 3 (SIRT3), SIRT3 (gene 23410) (UniProt Q9NTG7); test: NVS_ENZ_hSIRT3: NovaScreen (NVS) Enzymatic Assay for human Sirtuin 3 (SIRT3) (AID 2283222)
# In short: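 Cell-free enzyme assay with recombinant protein and fluorescent substrate, product separated by electrophoretic mobility shift; read 1 hour after dosing. Screened in duplicate at 25 uM, then singleton concentration-response up to 50 uM; loss of signal versus DMSO.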
# [4] = biological target: rat Constitutive Nitric Oxide Synthase (CNOS), Nos1 (gene 24598) (UniProt P29476); test: NVS_ENZ_rCNOS: NovaScreen (NVS) Enzymatic Assay for rat Constitutive Nitric Oxide Synthase (CNOS) (AID 2283236)
# In short: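 Enzyme activity in rat brain membrane preparation, read 1 h after dosing by filter-based radiometric scintillation counting. Primary screen in duplicate at 25 uM; actives (e.g., ≥30% inhibition) then run in concentration-response up to 50 uM.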
# [5] = biological target: human Vascular Endothelial Growth Factor Receptor 1 (VEGFR1), FLT1 (gene 2321) (UniProt P17948); test: NVS_ENZ_hVEGFR1: NovaScreen (NVS) Enzymatic Assay for human Vascular Endothelial Growth Factor Receptor 1 (VEGFR1) (AID 2283226)
# In short: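 Cell-free assay of recombinant human VEGFR1 kinase with substrate, measured 1 h after dosing; fluorescence with electrophoretic mobility-shift separation of substrate and product, referenced to DMSO; primary screen at 25 uM in duplicate, actives then run in concentration series.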
# [6] = biological target: human Vascular Endothelial Growth Factor Receptor 2 (VEGFR2), KDR (gene 3791) (UniProt P35968); test: NVS_ENZ_hVEGFR2: NovaScreen (NVS) Enzymatic Assay for human Vascular Endothelial Growth Factor Receptor 2 (VEGFR2) (AID 2283230)
# In short: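 Cell-free recombinant VEGFR2 kinase, fluorescent substrate with electrophoretic mobility-shift separation; read 1 h after dosing. Screened at 25 uM in duplicate, hits to concentration-response up to 50 uM; loss-of-signal versus DMSO.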
# [7] = biological target: Adenosine receptor A1 (Bos taurus) (UniProt P28190); test: NVS_GPCR_bAdoR_NonSelective: NovaScreen (NVS) G Protein-Coupled Receptor Assay for bovine Adenosine Receptor (AdoR), Non-selective Binding (AID 2283244)
# In short: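 Bovine striatal membranes, radioligand displacement binding, 1 h after dosing, filter-based scintillation counting. Screened in duplicate at 25 uM, then concentration-response up to 50 uM; loss of specific binding relative to DMSO.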
# [8] = biological target: rabbit Imidazoline 2 Central (I2C), CKB (gene 100009085) (UniProt P00567); test: NVS_ENZ_rabI2C: NovaScreen (NVS) Enzymatic Assay for rabbit Imidazoline 2 Central (I2C) (AID 2283228)
# In short: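 Rabbit brain membranes, cell-free; readout by filter-based scintillation counting 1.5 hours after dosing, loss of signal vs DMSO. Initial duplicate test at 25 uM, then concentration-response with 50 uM top concentration.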
# [9] = biological target: human Sirtuin 1 (SIRT1), SIRT1 (gene 23411) (UniProt Q96EB6); test: NVS_ENZ_hSIRT1: NovaScreen (NVS) Enzymatic Assay for human Sirtuin 1 (SIRT1) (AID 2283219)
# In short: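 Cell-free recombinant SIRT1 with a fluorescent substrate; substrate and product separated by electrophoretic mobility shift and read by fluorescence intensity, 1 h after dosing. Primary screen at 25 uM in duplicate; hits re-run in concentration-response up to 50 uM, relative to DMSO.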
# [10] = biological target: human Tropomyosin Receptor Kinase A (TRKA), NTRK1 (gene 4914) (UniProt P04629); test: NVS_ENZ_hTrkA: NovaScreen (NVS) Enzymatic Assay for human Tropomyosin Receptor Kinase A (TRKA) (AID 2283224)
# In short: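 Recombinant human TrkA activity read after 1 h by fluorescence with electrophoretic mobility shift separating substrate and product. Primary screen in duplicate at 25 uM; actives were rerun in concentration-response up to 50 uM. Loss of signal versus DMSO.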
# [11] = biological target: human Rho Associated Coiled-coil Containing Protein Kinase 1 (ROCK1), ROCK1 (gene 6093) (UniProt Q13464); test: NVS_ENZ_hROCK1: NovaScreen (NVS) Enzymatic Assay for human Rho Associated Coiled-coil Containing Protein Kinase 1 (ROCK1) (AID 2283214)
# In short: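 Cell-free recombinant human ROCK1 activity assay; fluorescent substrate and product separated by electrophoretic mobility shift, read 1 h after dosing. Screened in duplicate at 25 uM; loss of signal versus DMSO baseline scored as inhibition.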
# [12] = biological target: sheep Cyclooxygenase-1 (Cox1), PTGS1 (gene 443551) (UniProt P05979); test: NVS_ENZ_oCOX1: NovaScreen (NVS) Enzymatic Assay for sheep Cyclooxygenase-1 (Cox1) (AID 2283239);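 also: actives reduce cyclooxygenase activity so potencies are for inhibitors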
# In short: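 Ovine seminal vesicle extract; absorbance (colorimetric) enzyme read-out at 0.66 h post-dose. Primary: single conc 25 uM, duplicate. Follow-up: concentration series on actives. Activity = signal loss vs DMSO baseline.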
# [13] = system: bovine Angiotensin II Receptor Type 2 (AT2), gene 407157; test: NVS_GPCR_bAT2: NovaScreen (NVS) G Protein-Coupled Receptor Assay for bovine Angiotensin II Receptor Type 2 (AT2) (AID 2283240)
# In short: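 Radioligand displacement on bovine cerebellar membranes, 1 hour incubation, filter-based scintillation counting; loss of signal vs DMSO. Duplicate single-point screen at 25 uM, then concentration-response to 50 uM maximum.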
# [14] = biological target: sheep Cyclooxygenase-2 (Cox2), PTGS2 (gene 443460) (UniProt P79208); test: NVS_ENZ_oCOX2: NovaScreen (NVS) Enzymatic Assay for sheep Cyclooxygenase-2 (Cox2) (AID 2283231)
# In short: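 Enzyme extracted from ovine placenta tested cell-free; activity read colorimetrically by absorbance 0.66 hour after dosing. Primary screen in duplicate at 25 uM; hits rerun as concentration series to 50 uM, loss of signal versus DMSO baseline.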
# [15] = biological target: human Vascular Endothelial Growth Factor Receptor 3 (VEGFR3), FLT4 (gene 2324) (UniProt P35916); test: NVS_ENZ_hVEGFR3: NovaScreen (NVS) Enzymatic Assay for human Vascular Endothelial Growth Factor Receptor 3 (VEGFR3) (AID 2283229)
# In short: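 Cell-free recombinant VEGFR3 kinase reaction with fluorescent substrate, read 1 h after dosing by electrophoretic mobility shift separation of substrate and product. Single-concentration duplicate screen at 25 uM, then concentration-response up to 50 uM; loss of activity versus DMSO.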
# [16] = biological target: human Protein Tyrosine Phosphatase Receptor Type M (PTPRM), PTPRM (gene 5797) (UniProt P28827); test: NVS_ENZ_hPTPRM: NovaScreen (NVS) Enzymatic Assay for human Protein Tyrosine Phosphatase Receptor Type M (PTPRM) (AID 2283215)
# In short: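 Cell-free recombinant PTPRM with fluorogenic substrate; product separated from substrate by electrophoretic mobility shift and read by fluorescence, 1.33 h after dosing. Primary screen single concentration (25 uM) in duplicate; actives retested in concentration series; loss of signal versus DMSO.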
# [17] = biological target: rat Catechol-O-Methyl Transferase (COMT), Comt (gene 24267) (UniProt P22734); test: NVS_ENZ_rCOMT: NovaScreen (NVS) Enzymatic Assay for rat Catechol-O-Methyl Transferase (COMT) (AID 2283235)
# In short: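 Cell-free enzyme activity with protein extracted from rat dorsal striatum, measured by HPLC with absorbance detection. Compounds screened at 25 uM in duplicate; actives then run in concentration-response up to 50 uM, loss of signal versus DMSO.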
# [18] = system: bovine Histamine 1 Receptor (H1), gene 281231; test: NVS_GPCR_bH1: NovaScreen (NVS) G Protein-Coupled Receptor Assay for bovine Histamine 1 Receptor (H1) (AID 2283246)
# In short: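 Radioligand displacement on bovine cerebellar membranes, 1 h after dosing, filter-based scintillation read-out; loss of signal vs DMSO. Duplicate single-concentration screen at 25 uM, then concentration-response up to 50 uM for hits.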
# [19] = biological target: bovine Dopamine Receptor (DR), Non-selective Binding, DRD1 (gene 281125) (UniProt Q95136); test: NVS_GPCR_bDR_NonSelective: NovaScreen (NVS) G Protein-Coupled Receptor Assay for bovine Dopamine Receptor (DR), Non-selective Binding (AID 2283241)
# In short: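 Bovine striatal membranes; radioligand displacement read by filtration and scintillation counting 1 h after dosing, loss of signal vs DMSO. Screened in duplicate at 25 uM, then concentration-response for hits.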
# rabbit Imidazoline 2 Central (I2C), CKB (gene 100009085), sequence (P00567 whole entry, looked up): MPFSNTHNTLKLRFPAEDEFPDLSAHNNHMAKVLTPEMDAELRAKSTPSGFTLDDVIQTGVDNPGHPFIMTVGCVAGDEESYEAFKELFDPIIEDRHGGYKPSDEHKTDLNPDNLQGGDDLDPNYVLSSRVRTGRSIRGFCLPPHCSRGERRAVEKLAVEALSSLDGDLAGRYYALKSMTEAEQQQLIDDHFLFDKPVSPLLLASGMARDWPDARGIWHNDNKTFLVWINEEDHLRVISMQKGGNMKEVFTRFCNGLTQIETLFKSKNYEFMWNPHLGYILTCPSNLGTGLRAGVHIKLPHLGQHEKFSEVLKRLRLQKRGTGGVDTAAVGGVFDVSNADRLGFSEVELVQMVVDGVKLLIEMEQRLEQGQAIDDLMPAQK
# human Vascular Endothelial Growth Factor Receptor 1 (VEGFR1), FLT1 (gene 2321), sequence (P17948 whole entry, looked up): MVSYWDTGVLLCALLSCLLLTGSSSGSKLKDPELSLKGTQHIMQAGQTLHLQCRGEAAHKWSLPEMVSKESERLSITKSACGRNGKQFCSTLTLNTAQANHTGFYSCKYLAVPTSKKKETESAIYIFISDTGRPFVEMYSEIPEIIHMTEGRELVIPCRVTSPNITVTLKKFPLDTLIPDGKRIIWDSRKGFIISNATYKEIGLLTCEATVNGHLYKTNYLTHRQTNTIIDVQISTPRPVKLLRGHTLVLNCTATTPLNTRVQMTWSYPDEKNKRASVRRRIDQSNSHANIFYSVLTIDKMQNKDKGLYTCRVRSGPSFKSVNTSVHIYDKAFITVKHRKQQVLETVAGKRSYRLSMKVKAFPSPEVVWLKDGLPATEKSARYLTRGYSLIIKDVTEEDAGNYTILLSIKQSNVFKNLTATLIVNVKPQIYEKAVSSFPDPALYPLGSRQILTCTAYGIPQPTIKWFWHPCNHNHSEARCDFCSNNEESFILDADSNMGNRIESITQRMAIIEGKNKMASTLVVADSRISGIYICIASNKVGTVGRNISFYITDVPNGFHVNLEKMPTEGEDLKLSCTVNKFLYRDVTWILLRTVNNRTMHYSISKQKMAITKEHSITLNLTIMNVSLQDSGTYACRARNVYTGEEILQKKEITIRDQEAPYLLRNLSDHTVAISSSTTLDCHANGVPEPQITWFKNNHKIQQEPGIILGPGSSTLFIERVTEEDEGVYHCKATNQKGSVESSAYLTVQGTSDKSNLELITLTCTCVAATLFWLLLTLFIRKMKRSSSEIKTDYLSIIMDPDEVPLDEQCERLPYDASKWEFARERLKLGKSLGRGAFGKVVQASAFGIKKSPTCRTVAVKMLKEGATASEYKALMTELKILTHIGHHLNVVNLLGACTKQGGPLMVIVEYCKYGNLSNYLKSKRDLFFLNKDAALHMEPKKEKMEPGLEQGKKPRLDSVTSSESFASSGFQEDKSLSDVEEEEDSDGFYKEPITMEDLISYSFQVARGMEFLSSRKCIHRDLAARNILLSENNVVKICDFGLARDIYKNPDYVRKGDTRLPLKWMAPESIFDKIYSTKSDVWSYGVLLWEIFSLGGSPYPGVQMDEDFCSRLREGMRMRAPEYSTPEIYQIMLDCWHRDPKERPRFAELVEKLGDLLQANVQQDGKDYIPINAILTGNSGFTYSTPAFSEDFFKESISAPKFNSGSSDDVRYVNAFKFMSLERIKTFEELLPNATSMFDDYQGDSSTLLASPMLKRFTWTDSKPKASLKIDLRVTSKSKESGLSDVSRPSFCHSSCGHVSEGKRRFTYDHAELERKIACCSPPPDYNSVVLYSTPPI
# human SRC Proto-Oncogene, Non-receptor Tyrosine Kinase (SRC), SRC (gene 6714), sequence (P12931 whole entry, looked up): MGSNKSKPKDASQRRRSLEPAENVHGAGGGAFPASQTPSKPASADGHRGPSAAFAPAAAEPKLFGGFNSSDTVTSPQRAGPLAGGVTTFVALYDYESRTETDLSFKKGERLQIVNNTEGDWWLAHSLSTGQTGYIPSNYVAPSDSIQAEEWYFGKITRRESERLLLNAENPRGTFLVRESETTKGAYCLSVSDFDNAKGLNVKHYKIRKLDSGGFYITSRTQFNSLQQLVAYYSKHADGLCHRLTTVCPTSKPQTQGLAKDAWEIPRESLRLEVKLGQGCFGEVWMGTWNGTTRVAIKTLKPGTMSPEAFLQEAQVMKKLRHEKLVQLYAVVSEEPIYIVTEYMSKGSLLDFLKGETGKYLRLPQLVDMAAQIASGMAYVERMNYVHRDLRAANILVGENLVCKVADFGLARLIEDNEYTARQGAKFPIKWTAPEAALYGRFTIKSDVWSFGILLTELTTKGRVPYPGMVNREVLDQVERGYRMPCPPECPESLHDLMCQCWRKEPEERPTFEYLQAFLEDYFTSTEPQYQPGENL
# human Rho Associated Coiled-coil Containing Protein Kinase 1 (ROCK1), ROCK1 (gene 6093), sequence (Q13464 whole entry, looked up): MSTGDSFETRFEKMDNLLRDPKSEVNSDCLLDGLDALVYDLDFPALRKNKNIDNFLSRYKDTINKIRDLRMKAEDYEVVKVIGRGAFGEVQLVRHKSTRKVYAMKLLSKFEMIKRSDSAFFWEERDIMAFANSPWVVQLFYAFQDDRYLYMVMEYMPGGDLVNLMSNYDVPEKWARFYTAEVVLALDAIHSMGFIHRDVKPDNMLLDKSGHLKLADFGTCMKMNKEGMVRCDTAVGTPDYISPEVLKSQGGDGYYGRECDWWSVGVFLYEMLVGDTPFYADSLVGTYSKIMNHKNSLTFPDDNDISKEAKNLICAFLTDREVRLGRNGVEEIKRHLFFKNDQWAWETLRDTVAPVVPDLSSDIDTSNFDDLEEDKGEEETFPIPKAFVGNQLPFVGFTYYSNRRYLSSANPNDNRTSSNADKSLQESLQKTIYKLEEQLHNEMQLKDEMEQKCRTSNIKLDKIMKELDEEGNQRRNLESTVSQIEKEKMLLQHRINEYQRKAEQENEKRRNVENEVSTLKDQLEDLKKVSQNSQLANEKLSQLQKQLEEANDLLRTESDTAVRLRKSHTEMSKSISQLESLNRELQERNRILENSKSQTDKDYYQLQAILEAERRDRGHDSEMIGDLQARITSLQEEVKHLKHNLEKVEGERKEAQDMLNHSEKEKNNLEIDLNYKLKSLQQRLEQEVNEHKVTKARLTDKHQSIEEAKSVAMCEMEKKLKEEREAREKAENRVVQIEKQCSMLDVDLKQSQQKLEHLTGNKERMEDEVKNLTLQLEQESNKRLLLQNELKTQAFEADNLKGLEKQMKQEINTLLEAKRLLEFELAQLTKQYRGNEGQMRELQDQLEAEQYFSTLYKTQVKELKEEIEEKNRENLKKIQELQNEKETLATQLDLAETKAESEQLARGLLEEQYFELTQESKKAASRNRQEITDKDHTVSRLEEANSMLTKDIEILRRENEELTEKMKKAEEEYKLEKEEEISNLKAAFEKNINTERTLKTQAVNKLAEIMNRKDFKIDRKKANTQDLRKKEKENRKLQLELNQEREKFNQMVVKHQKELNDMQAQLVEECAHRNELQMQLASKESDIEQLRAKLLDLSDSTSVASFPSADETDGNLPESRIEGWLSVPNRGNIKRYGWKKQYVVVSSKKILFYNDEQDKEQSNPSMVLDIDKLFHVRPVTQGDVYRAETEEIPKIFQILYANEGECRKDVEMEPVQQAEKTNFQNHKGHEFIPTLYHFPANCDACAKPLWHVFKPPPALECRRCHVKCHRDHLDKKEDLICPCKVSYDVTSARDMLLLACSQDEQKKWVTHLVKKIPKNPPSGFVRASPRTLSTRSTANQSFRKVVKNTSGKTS
# human Sirtuin 3 (SIRT3), SIRT3 (gene 23410), sequence (Q9NTG7 whole entry, looked up): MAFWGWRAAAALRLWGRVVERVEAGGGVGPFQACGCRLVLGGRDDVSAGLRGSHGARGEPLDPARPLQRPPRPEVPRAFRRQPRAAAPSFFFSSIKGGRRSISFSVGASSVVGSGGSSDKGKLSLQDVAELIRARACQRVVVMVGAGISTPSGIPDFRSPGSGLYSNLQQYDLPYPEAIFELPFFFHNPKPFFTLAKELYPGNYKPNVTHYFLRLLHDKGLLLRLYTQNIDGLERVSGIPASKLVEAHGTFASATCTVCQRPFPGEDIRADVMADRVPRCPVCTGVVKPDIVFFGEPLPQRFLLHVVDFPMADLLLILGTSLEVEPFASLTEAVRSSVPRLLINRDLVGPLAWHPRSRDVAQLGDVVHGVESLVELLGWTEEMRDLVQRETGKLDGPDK
# human Sirtuin 1 (SIRT1), SIRT1 (gene 23411), sequence (Q96EB6 whole entry, looked up): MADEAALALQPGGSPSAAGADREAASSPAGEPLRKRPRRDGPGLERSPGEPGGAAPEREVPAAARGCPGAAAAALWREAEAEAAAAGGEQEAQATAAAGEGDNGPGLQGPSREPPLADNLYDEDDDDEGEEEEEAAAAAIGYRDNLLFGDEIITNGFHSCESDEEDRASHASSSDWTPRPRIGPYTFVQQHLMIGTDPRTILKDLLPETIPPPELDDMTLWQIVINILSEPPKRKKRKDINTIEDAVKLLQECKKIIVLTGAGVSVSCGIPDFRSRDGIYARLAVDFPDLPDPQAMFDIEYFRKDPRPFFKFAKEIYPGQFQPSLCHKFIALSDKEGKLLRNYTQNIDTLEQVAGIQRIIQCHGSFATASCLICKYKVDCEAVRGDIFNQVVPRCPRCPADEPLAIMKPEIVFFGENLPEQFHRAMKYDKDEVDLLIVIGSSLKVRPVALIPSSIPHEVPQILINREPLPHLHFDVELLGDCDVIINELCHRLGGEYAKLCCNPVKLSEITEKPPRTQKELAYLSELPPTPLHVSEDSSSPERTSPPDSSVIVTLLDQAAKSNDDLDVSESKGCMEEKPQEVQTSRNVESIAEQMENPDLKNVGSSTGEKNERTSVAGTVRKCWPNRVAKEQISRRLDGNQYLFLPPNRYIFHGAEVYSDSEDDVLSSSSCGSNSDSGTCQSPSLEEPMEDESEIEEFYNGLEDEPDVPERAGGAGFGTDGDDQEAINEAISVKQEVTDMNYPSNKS
# rat Catechol-O-Methyl Transferase (COMT), Comt (gene 24267), sequence (P22734 whole entry, looked up): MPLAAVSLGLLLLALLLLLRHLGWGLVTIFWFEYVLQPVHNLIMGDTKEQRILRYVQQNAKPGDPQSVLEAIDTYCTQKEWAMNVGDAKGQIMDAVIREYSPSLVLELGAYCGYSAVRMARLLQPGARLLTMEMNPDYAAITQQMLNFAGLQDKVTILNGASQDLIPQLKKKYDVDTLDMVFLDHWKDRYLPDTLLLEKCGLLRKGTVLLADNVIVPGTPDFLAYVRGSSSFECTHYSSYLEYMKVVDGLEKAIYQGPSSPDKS
compound,measurement,setting,value
CCCc1cc(=O)[nH]c(=S)[nH]1,outcome,[1],inactive
CC(C)c1ccc(C(=O)N=C(N)N)cc1S(C)(=O)=O,outcome,[2],inactive
same,outcome,[3],inactive
same,outcome,[4],inactive
CCc1c(C(=O)NN2CCCCC2)nn(-c2ccc(Cl)cc2Cl)c1-c1ccc(Br)cc1,outcome,[5],inactive
same,outcome,[6],inactive
same,outcome,[7],inactive
CN1CCN(Cc2cc(-c3ccc4[nH]c(=O)oc4c3)co2)[C@@H](c2ccc(F)cc2)C1,AC50,[8],22 µM (active)
Oc1ccc2c(c1)OC[C@@H](N1CCC(O)(c3ccc(F)cc3)CC1)[C@H]2O,outcome,[8],inactive
CCOC(=O)CCC(=O)OCC,outcome,[8],inactive
Cc1c(C(=O)O)c(O)cc2c1C(=O)c1c(O)c([C@@H]3O[C@H](CO)[C@@H](O)[C@H](O)[C@H]3O)c(O)c(O)c1C2=O,outcome,[9],inactive
NCC1(Cc2noc(=O)[nH]2)CCCCC1,outcome,[9],inactive
CC1(C)CC(N=C=O)CC(C)(CN=C=O)C1 (configuration not stated),outcome,[3],inactive
FC(F)(F)C(F)(F)C(F)(F)C(F)(F)C(F)(F)C(F)(F)CCI,outcome,[10],inactive
same,outcome,[5],inactive
same,outcome,[4],inactive
CC(=O)C(C)=CC1C(C)=CCCC1(C)C (configuration not stated),outcome,[9],inactive
Cc1cc(NC(=O)C(=O)O)cc(C)c1Oc1ccc(O)c2c1CCC2,AC50,[9],25 µM (active)
CC(=O)OCCOCCOCCOC(C)=O,outcome,[11],inactive
COc1cc(-c2nc(NC(=O)c3cc4cc(C)cc(C)c4n3CC(=O)O)sc2CCC2CCCCC2)c(OC)cc1Cl,AC50,[3],30.3 µM (active)
same,AC50,[6],7.16 µM (active)
same,AC50,[12],4 µM (active)
same,AC50,[13],29.4 µM (active)
C=CCOC(=O)c1ccccc1C(=O)OCC=C,outcome,[2],inactive
same,AC50,[14],5.13 µM (active)
CC1(C)NC(=O)NC1=O,outcome,[1],inactive
NCCO,outcome,[9],inactive
same,outcome,[1],inactive
same,outcome,[5],inactive
same,outcome,[15],inactive
same,outcome,[6],inactive
CCCCCCCCCCCCCCCCCC(=O)O,outcome,[11],inactive
O=C(OCCCCCOC(=O)c1ccccc1)c1ccccc1,outcome,[16],inactive
same,outcome,[9],inactive
same,outcome,[1],inactive
same,outcome,[6],inactive
CCCCCCCC=O,outcome,[9],inactive
Cc1cccc([N+](=O)[O-])c1C,outcome,[11],inactive
same,outcome,[9],inactive
Cc1nc(-c2ccc3c(c2)CCN(CCC2CCC(NC(=O)/C=C/c4ccc(F)cc4)CC2)CC3)no1 (configuration not stated),outcome,[2],inactive
same,outcome,[9],inactive
same,outcome,[3],inactive
CC1=C(/C=C/C(C)=C/C=C/C(C)=C/CO)C(C)(C)CCC1,outcome,[9],inactive
same,outcome,[10],inactive
same,outcome,[5],inactive
same,outcome,[15],inactive
same,outcome,[6],inactive
same,AC50,[14],15.5 µM (active)
same,outcome,[17],inactive
same,AC50,[12],17.9 µM (active)
Cc1ccc(C)c(O)c1C,outcome,[11],inactive
same,AC50,[14],3.04 µM (active)
CCCCCCCCCCC,outcome,[5],inactive
Cc1oc(-c2ccccc2)nc1CCOc1cccc2c1ccn2CCC(=O)O,outcome,[1],inactive
same,outcome,[5],inactive
same,outcome,[6],inactive
Cc1nc(C)nc(N2C[C@@H](C)N(c3ccnc([C@@H](C)O)n3)[C@@H](C)C2)n1,outcome,[11],inactive
c1cc(-c2ccncc2)ccn1,outcome,[9],inactive
Cc1ccc(C(C)C)c(O)c1,outcome,[9],inactive
same,outcome,[18],inactive
Cc1cccc(Nc2cc(Cl)nc(SCC(=O)O)n2)c1C,outcome,[9],inactive
same,outcome,[3],inactive
CCCCc1ccc2c(n1)[C@@H](c1ccc(OC)cc1C[C@H](C)C(=O)O)[C@H](C(=O)O)[C@H]2c1ccc2c(c1)OCO2,outcome,[5],inactive
O=c1c(O)c(-c2ccc(O)c(O)c2)oc2cc(O)cc(O)c12,AC50,[17],12.4 µM (active)
CCCCC(CC)COC(=O)CC(C(=O)OCC(CC)CCCC)S(=O)(=O)O (configuration not stated),AC50,[13],19.1 µM (active)
NC(=O)Cn1c(=O)cc(CCN2CCN(c3nccc4sccc34)CC2)c2ccc(F)cc21,AC50,[19],1.26 µM (active)
C1CCC(SSC2CCCCC2)CC1,outcome,[19],inactive
